Most compounds without a hit are left out; they make up all but 3.1% or so of the library.
PLK1 PBD block – blocks phosphopeptide binding to human PLK1 polo-box domain; P53350; Plk1 PBD binding of FITC phosphopeptide, fluorescence polarization; Potency, µM, without a hit: max response, negative = inhibition, usual class: inhibitors; 360,000 tested, 2.8% active; note: potency is the fitted concentration of half-maximal effect; series mostly up to about 57 µM; nearly all actives have a fitted effect of over 65% in size
PI4K2A inh – inhibitors of human PI4K2A; Q9BTU6; purified PI4K2A, ADP-Glo luminescence, 1 h; active compounds read low; activity change, negative = inhibition, % at 76.9 µM; 420,000 tested, 0.13% active; AID 1346378; in the data active = activity change below about -50%; inconclusive = mostly about -30% to -49%;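 note: -100% = wells without enzyme as full effect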
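In this quantitative HTS, ADP production by PI4K2A was quantified luminescently after 1 h at ambient temperature; 100 microM adenosine served as plate-quality control.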
GLS inh – glutaminase GLS (human) inhibition; AID 624170; Potency, µM (top dose mostly 45.5 µM), without a hit: at the top dose activity change, negative = inhibition, hits mostly inhibitors; O94925; GLS enzymatic activity, qHTS titration; 410,000 tested, 0.21% active; note: potency is the fitted concentration of half-maximal effect
Target sequence (O94925 whole entry, looked up): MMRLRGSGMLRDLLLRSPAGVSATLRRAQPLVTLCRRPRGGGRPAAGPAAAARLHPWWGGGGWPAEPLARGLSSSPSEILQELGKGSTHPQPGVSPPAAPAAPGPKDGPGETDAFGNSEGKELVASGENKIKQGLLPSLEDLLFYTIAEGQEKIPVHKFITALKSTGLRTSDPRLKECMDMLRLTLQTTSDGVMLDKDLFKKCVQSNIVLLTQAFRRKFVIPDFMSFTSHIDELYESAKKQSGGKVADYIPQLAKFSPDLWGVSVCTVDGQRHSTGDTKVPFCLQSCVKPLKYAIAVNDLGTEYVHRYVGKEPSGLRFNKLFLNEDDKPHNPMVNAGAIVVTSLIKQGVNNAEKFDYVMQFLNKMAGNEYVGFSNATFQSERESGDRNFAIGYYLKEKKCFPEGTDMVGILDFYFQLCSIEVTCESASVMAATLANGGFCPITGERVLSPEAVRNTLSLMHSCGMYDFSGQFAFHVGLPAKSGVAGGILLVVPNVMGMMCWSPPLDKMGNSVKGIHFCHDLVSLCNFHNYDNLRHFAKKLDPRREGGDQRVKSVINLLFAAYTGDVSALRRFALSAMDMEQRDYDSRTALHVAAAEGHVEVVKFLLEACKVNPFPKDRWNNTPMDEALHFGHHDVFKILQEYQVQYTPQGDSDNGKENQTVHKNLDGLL
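Coupled fluorescence readout: glutamate oxidase/HRP/Amplex Red detect glutamate formed by hKGA from L-glutamine (1 mM solution added). Buffer 45 mM KH2PO4 pH 8.2, 0.02% Tween-20; reads at t0 and 30 min RT.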
GCN5L2 inh – GCN5L2 (KAT2A) acetyltransferase inhibition; GCN5L2 HAT assay, ThioGlo1 CoA-SH fluorescence; Potency, µM (doses to about 58.9 µM), without a hit: top-dose activity change, negative = inhibition, hits mostly inhibitors; 390,000 tested, 0.21% active; note: potency is the fitted concentration of half-maximal effect
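ThioGlo1-coupled HAT assay: 20nM GCN5L2, 70uM acetyl-CoA, 75uM H3(1-25) peptide, pH 7.5. Fluorescence read at 340/540nm at start and after 20 min at room temperature.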
VDR inh – vitamin D3 receptor (human) inhibition; P11473; VDR-SRC2-3 peptide fluorescence polarization, 2 h; Potency, µM, inactives show max response, negative = inhibition, usual class: inhibitors; 400,000 tested, 0.93% active; AID 504847; note: potency is the fitted concentration of half-maximal effect
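Signal is fluorescence polarization, reporting how far test compounds block the interaction of VDR with the SRC2-3 coregulator peptide after a 2 h room-temperature incubation.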
* = called active by the depositor; u = inconclusive; x = no result shown; ! = repeats disagree. Unless noted, calls come from the whole dose curve; as a rule, active = well fitted curve in the direction sought with a large enough effect; inconclusive = small, poorly fitted or top-dose-only effect, or another doubt; inactive = no such curve, though single readings can be large; an effect the other way counts as inactive or inconclusive. Unless noted, % is set by controls: 0 for no effect and ±100 for the full control effect.

SMILES	PLK1 PBD block	PI4K2A inh	GLS inh	GCN5L2 inh	VDR inh
Cc1sc(NC(=O)C2CCCO2)c(C(N)=O)c1C (stereo unspecified)	17µM*	4	0%	-12%	u
CN(C)CCNC(=O)c1cccc(NS(=O)(=O)c2ccc(Cl)c(Cl)c2)c1	-21%	-5	22%	-2%	26%
COc1cc2ccccc2cc1C(=O)OCC(=O)c1c(N)n(C)c(=O)n(C)c1=O	2%	-3	8%	-1%	-14%
Cc1ccc(S(=O)(=O)Nc2ccc3cn[nH]c3c2)cc1	-7%	-4	0%	-4%	10%
O=C(CSc1ccc(-c2cccs2)nn1)Nc1cccc(F)c1	x	-4	-12%	-19%	-2%
CC(Oc1ccccc1)C(=O)N1CCC2(CC1)Oc1ccc(F)cc1C(=O)C21CC(c2ccc(Cl)cc2)=NO1 (stereo unspecified)	2%	-2	-4%	x	-12%
Cc1cccnc1Nc1nc(-c2ccccc2)cs1	-12%	-10	1%	-14%	-27%
NS(=O)(=O)c1cccc(NC(=O)c2cc(=O)c3ccccc3o2)c1	-1%	6	-7%	-19%	-9%
O=C(NC1CC1)c1ccc(NC(=O)C2CCC2)cc1	19µM*	-3	5%	x	79µM*
CCCCOc1ccc(C(=S)N2CCC(C(N)=O)CC2)cc1	u	2	3%	-2%	-24%
O=C(c1ccc(N2C(=O)C3C4CC(C(Br)C4Br)C3C2=O)cc1)N1CCCCC1 (stereo unspecified)	-9%	-2	0%	0.79µM*	-14%
CC(C)Cn1c(=S)[nH]c2ccccc2c1=O	-10%	-3	1%	-10%	-24%
COc1cccc(/C=C/C(=O)c2c(O)cc(C)oc2=O)c1O	-12%	-4	-5%	-7%	u
CCCC(=O)N1CCC[C@]2(CC[C@H](CCC#N)O2)C1	x	2	x	x	x
CN(Cc1nccn1C)C(=O)c1cc(COc2cccc(C(F)(F)F)c2)on1	-12%	6	1%	-28%	-8%
CCOC(=O)C1CCN(Cc2c(O)ccc3ccccc23)CC1	u	-6	18%	0%	-3%
O=C(O)c1cccc(CN2C(=O)SC(Nc3cccc4ccccc34)C2=O)c1 (stereo unspecified)	u	3	u	14µM*	-16%
CC1CCCC(NC(=O)CCC(=O)N2CCOc3ccccc32)C1C (stereo unspecified)	15µM*	3	34%	1%	u
O=C(c1ccc(N2C(=O)C3CCCCC3C2=O)cc1)N1CCCCC1 (stereo unspecified)	-3%	0	-2%	-4%	-17%
COc1cc2c(cc1OC)CN(C(=O)c1cccc([N+](=O)[O-])c1)CC2	27µM*	-2	u	2%	79µM*
CC(C)(C)[C@@H]1CCC(=O)N(CC[C@H](Sc2ccccc2)c2ccccc2)CC1	-14%	0	1%	-5%	-12%
CC(C(=O)Nc1ccccc1-c1ccccc1)N1CCN(Cc2ccccc2)CC1 (stereo unspecified)	17µM*	1	u	-19%	u
COc1ccc(-n2c(SCc3nc4ccccc4[nH]3)nc3ccccc3c2=O)cc1	x	0	x	x	x
CCc1nnc(NC(=O)c2c(O)c3cccc4c3n(c2=O)CC4)s1	x	x	x	-3%	x
CCN(CC)C(=O)CC[C@@H]1CC[C@]2(CCCN(S(=O)(=O)c3ccccc3)C2)O1	x	4	x	x	x
SMILES	PLK1 PBD block	PI4K2A inh	GLS inh	GCN5L2 inh	VDR inh
Nc1ccc2oc(Cc3ccc(Cl)cc3)nc2c1	x	-29	3%	-10%	79µM*
Cn1cccc1C(=O)N1CCN(S(=O)(=O)c2ccc(C(C)(C)C)cc2)CC1	x	-8	x	x	x
CSc1sc2ccccc2[n+]1CCCS(=O)(=O)[O-]	u	-10	16%	-6%	35µM*
COc1ccccc1-c1cc(C(F)(F)F)nc(S(=O)(=O)CCCC(=O)NC(C)C)n1	u	15	-3%	u	u
O=C1CC(c2ccc(Cl)cc2)CC(=O)C1CS(=O)(=O)c1ccccc1 (stereo unspecified)	27µM*	-14	u	u	u
CCOC(CN=c1nc(N(C)C)ss1)OCC	6.7µM*	8	u	x	u
Oc1ccc(COCc2ccccc2)c2cccnc12	-27%	-7	0%	25µM*!	3%
Cc1ccc(C(O)c2nc3ccccc3n2C(C)C)cc1 (stereo unspecified)	-14%	2	0%	2%	5%
CC(NC(=O)c1cccs1)c1ccc2c(c1)OCO2 (stereo unspecified)	0%	8	-1%	-6%	12%
Cn1cccc1Cc1nnc(SCC(=O)Nc2cccc(F)c2)n1-c1ccc(F)cc1	u	0	2%	0%	u
C=C1CC2COC(=O)C2(Cc2ccc3ccccc3c2)C1 (stereo unspecified)	x	x	x	15%	-18%
O=C(O)CCC(=O)c1ccc2c(c1)OCCO2	0%	2	-6%	-6%	7%
COc1cc(/C=N/Nc2ccc(F)cc2F)cc(OC)c1O	27µM*	1	19%	-5%	-23%
COCCNC(=O)C/C(C)=N/NC(=O)C(=O)NC1CCCCC1	24µM*	3	0%	-4%	4%
COc1ccc(OC)c2[nH]c(=O)c(CCNC(=S)NC(C)(C)C)cc12	-10%	-6	14%	-6%	0%
CC(C)Oc1ccc(OCCn2c(=S)[nH]c3c(N)ncnc32)cc1	11µM*	4	-8%	u	-1%
CCCSc1nc2c([nH]1)c(=O)n(C)c(=S)n2C	-1%	1	19%	x	3%
Cc1ccc(NC2c3ncccc3C(=O)N2c2ccccc2C)cc1C (stereo unspecified)	6.7µM*	-8	u	-1%	-3%
CCCOC(=O)c1c(-c2ccc(C)cc2C)csc1NC(=O)C1C2CCC(O2)C1C(=O)O (stereo unspecified)	12µM*	-4	7%	-21%	u
O=C(/C=C/c1ccc(O)cc1)c1ccccc1	0%	-75*	1%	-25%	-15%
CCc1ccc(-c2nc(CS(=O)CC(=O)NCCN3CCCCCC3)c(C)o2)cc1 (stereo unspecified)	-23%	2	8%	-4%	-7%
Nc1c(C=C2C=CC(=O)C=C2)c(=O)nc2snc(SCc3ccccc3)n12	21µM*	-2	-4%	-12%	-20%
COC(=O)COc1c(/C=C\c2nc(O)c([N+](=O)[O-])c(=O)[nH]2)cccc1OC	1%	-8	-4%	-18%	-16%
